Reference: PubChem BioAssay

assay: inhibitors of Sendai virus-induced IRF3 signaling, primary screen, TLR/RLR signaling modifier project, cell-based, Sendai virus stimulus, luciferase, 10K MLSCN set (AID 602276); conditions: HEK293 RL24 IRF3 luciferase reporter, at 10 µM, active compounds read high;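 active means inhibition at or above 50% at 10 µM; inactive means inhibition below 50%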;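 further: firefly luciferase from ISG56 promoter only with Renilla not read in this screen; 0% = Sendai virus plus DMSO and 100% = medium plus DMSO without virus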

inhibition, inactive:
COc1ccc(-c2nc3c(c(SCC(=O)N4CCOCC4)n2)COC(C)(C)C3)cc1 12.6%
CCN(CC)C(=O)c1ccc(CS(=O)(=O)c2ccc(OC)cc2)o1 -17.1%
CC(C)CCNC(=O)NC(=O)COc1ccccc1C#N -47.7%
CCOC(=O)N1CCN(S(=O)(=O)c2ccc(F)c(C(=O)Nc3cc(C)cc(C)c3)c2)CC1 1.83%
Cc1nnc(SCC(=O)Nc2c(Cl)cccc2Cl)[nH]c1=O 8.99%
CCCCN(CCCC)CCn1cnc2c([nH]c3ccc(OC)cc32)c1=O 4.54%
CC(=O)c1ccc(OCC(O)CN2CC(C)OC(C)C2)cc1 (stereo not given) 9.28%
CCOc1ccc(-c2nc(C#N)c(NCc3ccc4c(c3)OCO4)o2)cc1 -4.94%
Cc1cc(N=Cc2cc(Br)ccc2O)no1 15.6%
CCCCN1C(=O)C2C(C(=O)Nc3cccc(OC)c3)C3C=CC2(O3)C1C(=O)NC1CCCCC1C (stereo not given) 14.1%
CN(C)S(=O)(=O)c1ccc2c(c1)c(=O)c(C(=O)NCCCN1CCCCCC1)cn2C 0.741%
COc1ccc(C(=O)N2CCN(c3nc4cc(C)ccc4cc3C#N)CC2)c(OC)c1 14.5%
COc1cc(C(=O)OC(C)CN2CCCC2)cc(OC)c1OC (stereo not given) 5.11%
Cc1ccnc2c(N3C(=O)C4C5C=CC(C5)C4(C)C3=O)cccc12 (stereo not given) 5.21%
COc1ccc(OC)c(NC(=O)CSc2nnc(Cc3cccn3C)n2-c2ccc(F)cc2)c1 19.4%
